From PubChem BioAssay (NCI)
This is part of a sample that, as a whole, favours compounds with a hit. Of some 83,000 tested, about 20% had one in any assay.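 Single-dose data. Exposure time 48 hours. Values below 10 considered active.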 A number with no mark means an inactive call. The source made the active and inactive calls.

Key:
Assay in all cases: NCI-60 one-dose screen, 48 h (100 = growth as untreated, 0 = no growth, -100 = all killed)
Details in all cases: 10 µM unless noted
SK-MEL-2 melanoma = tested on: SK-MEL-2 melanoma
EKVX NSCLC = tested on: EKVX NSCLC
SN12C renal = tested on: SN12C renal
UO-31 renal = tested on: UO-31 renal
TK-10 renal = tested on: TK-10 renal
ACHN renal = tested on: ACHN renal
CAKI-1 renal = tested on: CAKI-1 renal
A498 renal = tested on: A498 renal
CCRF-CEM leukemia = tested on: CCRF-CEM leukemia
MOLT-4 leukemia = tested on: MOLT-4 leukemia
SR leukemia = tested on: SR leukemia
RPMI-8226 leukemia = tested on: RPMI-8226 leukemia
OVCAR-5 ovarian = tested on: OVCAR-5 ovarian
OVCAR-4 ovarian = tested on: OVCAR-4 ovarian
SK-OV-3 ovarian = tested on: SK-OV-3 ovarian
IGROV1 ovarian = tested on: IGROV1 ovarian
OVCAR-3 ovarian = tested on: OVCAR-3 ovarian
HS 578T breast = tested on: HS 578T breast
NCI/ADR-RES ovarian = tested on: NCI/ADR-RES ovarian
OVCAR-8 ovarian = tested on: OVCAR-8 ovarian

| SMILES | growth (SK-MEL-2 melanoma) | growth (EKVX NSCLC) | growth (SN12C renal) | growth (UO-31 renal) | growth (TK-10 renal) | growth (ACHN renal) | growth (CAKI-1 renal) | growth (A498 renal) | growth (CCRF-CEM leukemia) | growth (MOLT-4 leukemia) | growth (SR leukemia) | growth (RPMI-8226 leukemia) | growth (OVCAR-5 ovarian) | growth (OVCAR-4 ovarian) | growth (SK-OV-3 ovarian) | growth (IGROV1 ovarian) | growth (OVCAR-3 ovarian) | growth (HS 578T breast) | growth (NCI/ADR-RES ovarian) | growth (OVCAR-8 ovarian) |
| --- | --- | --- | --- | --- | --- | --- | --- | --- | --- | --- | --- | --- | --- | --- | --- | --- | --- | --- | --- | --- |
| CCN(CC)c1ccc(C2=NN(C(C)=O)C(c3cc(OC)c(OC)c(OC)c3)C2)cc1 (centres undefined) | 31.8% | 29.8% | 38.5% | -19% (active) | 39.9% | 40.3% | 21% | -22.1% (active) | 12.6% | 5.57% (active) | -23.6% (active) | 2.54% (active) | 39% | 46.9% | 31.5% | -45.1% (active) | -64.8% (active) | -12.2% (active) | -23.9% (active) |  |
| c1ccc(-c2nc3sc(-c4ccccc4)cn3n2)cc1 | 94.7% | 78.6% | 79.5% | 46.9% | 127% | 85.5% | 90.8% | 86% | 86.8% | 88.6% | 90.4% | 85.5% | 122% | 76.1% | 94.2% | 56.2% | 83.5% | 90.1% | 85.6% |  |
| COc1cc(C2CC(c3cccc(Br)c3)=NN2C(C)=O)cc(OC)c1OC (centres undefined) | 59.1% | 52.7% | 41.8% | -27.7% (active) | 48.4% | 39.8% | 39.1% | 19.1% | 14.9% | 19% | 46.3% | 4.29% (active) | 46.5% | 41.7% | 45.3% | -17.3% (active) | -22% (active) | 34.6% | -19.5% (active) |  |
| Nc1ccc(Sc2ccc([N+](=O)[O-])c3nonc23)cc1 | 96.1% | 92.5% | 93.7% | 65.6% | 111% | 23% | 103% | 80.2% | 27.7% | 26.8% | 7.97% (active) | 79.9% | 108% | 97.8% | 96.8% | 97% | 78% | 102% | 98.8% |  |
| Cc1nc2nc(SCC(=O)O)[nH]c2c(=O)[nH]1 | 96% | 108% | 100% | 92.2% | 101% | 110% | 99.2% | 81.5% | 97.2% | 103% | 115% | 96.9% | 104% | 131% | 103% | 101% | 115% | 99% | 105% |  |
| C=C1C(=O)O[C@H]2[C@H]1CC/C(COC(=O)CCSSCCC(=O)OC/C1=C/CC[C@@]3(C)O[C@H]3[C@H]3OC(=O)C(=C)[C@@H]3CC1)=C\CC[C@@]1(C)O[C@@H]21 | 52.4% | 12.6% | -45.8% (active) | -88.1% (active) | -33.8% (active) | -85.2% (active) | 20.3% | 72.9% | -23.6% (active) | -26.8% (active) | -14.1% (active) | -23.5% (active) | 17.7% | 29.9% | 89.9% | -49.6% (active) | -35.8% (active) | 7.57% (active) | 50.5% |  |
| CCOC(=O)C1=C(N)Oc2c(sc3c(C)cccc23)C1c1ccc(Cl)cc1 (centres undefined) | 46.6% | 48.3% | 38.6% | 38.5% | 78.7% | 39.5% | 2.8% (active) | 3.91% (active) | 17% | 32.9% | 17.5% |  | 41.6% | 56.6% | 54.7% | 22.6% | 0.78% (active) | 18.9% |  | 36.8% |
| O=[N+]([O-])c1ccccc1NCSc1ccc(Cl)cc1 | 114% | 104% | 72% | 68.3% | 101% | 104% | 95.3% | 86% | 25% | 49.7% | 65% |  | 114% | 108% | 109% | 123% | 109% | 99.7% |  | 95.5% |
| CC(C)c1cc(C(C)C)c(S(=O)(=O)Oc2ccc(NC(=O)c3ccc(Cl)cc3)cc2)c(C(C)C)c1 | 31.3% | 19.4% | 21.4% | 29.9% | 42.5% | 15.4% | 21.6% | 17.7% | 25.2% | 17.6% | 25.9% | 16.4% | 86.4% | 39.6% | 78.2% | 47.1% | 31.6% |  | 35.6% |  |
| CN(C)CCS(=O)(=O)Nc1cc(-c2ccc3ncc(C#N)c(Nc4ccc(F)c(Cl)c4)c3c2)cnc1Cl | -40.4% (active) | -43.5% (active) | 0.75% (active) | -55.5% (active) | -35.5% (active) | 8.58% (active) | -42.3% (active) | -49.9% (active) | 1.06% (active) | -25.9% (active) | -12.5% (active) |  | -43.8% (active) | -5.26% (active) | -35.1% (active) | -43.3% (active) | -59.8% (active) | -10.5% (active) |  | -10.8% (active) |
| COc1ccc(C2CC(c3ccc(Nc4nc(Nc5ccc(F)cc5)nc(Nc5ccc(Cl)cc5)n4)cc3)=NN2C(C)=O)cc1 (centres undefined) | 96.1% | 109% | 103% | -65.4% (active) | 103% | 91.7% | 108% | 129% | 124% | 93% | 107% | 90.8% | 104% | 99.3% | 107% | 40.4% | 128% | 108% | 85% |  |
| Cc1cc(=O)[nH]c(=O)n1Cc1cn(-c2c3ccccc3nc3ccccc23)nn1 | 107% | 103% | 88.7% | 82.6% | 96.1% | 87.4% | 91% | 101% | 64.7% | 48.5% | 11.4% | 55.5% | 120% | 106% | 96.2% | 33% | 90.7% |  | 106% |  |
| COc1cccc(Oc2ccccc2NC(=O)CNC(=O)c2cccc3ccccc23)c1 | 30% [5 µM] | 35.3% [5 µM] | 31.4% [5 µM] | 39.8% [5 µM] | 58.5% [5 µM] | 33.7% [5 µM] | 23.8% [5 µM] | -16.3% [5 µM] (active) | 15.4% [5 µM] | 12.3% [5 µM] | 5.26% [5 µM] (active) | 21.8% [5 µM] | 41.8% [5 µM] | 42.2% [5 µM] | 42.2% [5 µM] | 27.6% [5 µM] | -23.7% [5 µM] (active) | 24.7% [5 µM] | 15.3% [5 µM] |  |
| CCS(=O)(=O)c1ncnc2nc[nH]c12 | 100% | 99.3% | 94.5% | 92.6% | 98.2% | 106% | 99.6% | 92.8% | 93.3% | 103% | 97.8% | 95.9% | 98.1% | 106% | 95.2% | 109% | 111% | 97.6% | 104% |  |
| O=C1CCC(C(=O)NCCNCCNC(=O)C2CCC(=O)N2)N1 (centres undefined) | 99.8% | 100% | 96.9% | 96.5% | 100% | 112% | 98.8% | 89.9% | 88.7% | 97.2% | 103% | 95.8% | 112% | 109% | 98% | 110% | 106% | 94.1% | 105% |  |
| OC(c1ccccc1)C(NC(Cc1ccccc1)c1ccccc1)c1ccccc1 (centres undefined) | 93.1% | 92% | 87.1% | 72.2% | 92.2% | 90.7% | 77.4% | 74.6% | 93.3% | 71.2% | 91.4% | 73.6% | 90.8% | 89.1% | 91.7% | 67% | 96.9% | 92.2% | 82.6% |  |
